Screen size: about 50,000 compounds; about 800 (1.6%) showed an effect of 50% or more. This excerpt belongs to a sample that is enriched for strong results.

The source of these data is PubChem BioAssay AID1240 (Sanford-Burnham Center for Chemical Genomics, 2008).

The target of the experiment is Bcl-2-like protein 10 (Homo sapiens) (UniProt Q9HD36). As to the kind of experiment: TR3 peptide-Bcl-B binding displacers, biochemical primary FP assay, phenotype converters (AID 1240).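 Note: 0% = Bcl-B with tracer peptide and DMSO and 100% = tracer peptide lacking Bcl-B.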 As to conditions: GST-Bcl-B / FITC-TR3 peptide fluorescence polarization; stronger effect = higher value; compound at 3.75 mg/L. (In general: Polarisation of emitted light reports the rotation of a fluorescent probe.)
Chain of Bcl-2-like protein 10 (Homo sapiens) (Q9HD36 whole entry, looked up): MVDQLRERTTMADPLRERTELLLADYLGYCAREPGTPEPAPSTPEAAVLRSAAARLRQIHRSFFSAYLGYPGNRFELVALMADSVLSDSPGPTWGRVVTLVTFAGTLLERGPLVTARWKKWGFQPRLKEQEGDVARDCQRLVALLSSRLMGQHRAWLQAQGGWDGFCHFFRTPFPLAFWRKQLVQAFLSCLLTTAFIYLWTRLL
As for `NNC(=O)COc1ccc2c(c1Br)CCCC2`, the displacement is -25.1%.
The figure for `N#C/C(=C/c1ccc(-c2cc(Cl)ccc2Cl)o1)C(=O)O` is 2%; for `O=C1/C(=C/Nc2ccccc2NS(=O)(=O)c2ccc([N+](=O)[O-])cc2)CCc2ccccc21` it is 8.1%; for `Cc1ccc(NC(=O)/C=C/c2ccccc2)cc1` it is -3.5%.
Consider `Cc1nnc(SCC(=O)Nc2ccc3c(c2)oc2ccccc23)s1`, for which the displacement is -8.5%.
Then `CC(NC(=O)COc1ccc(C=C2C(=O)NC(=O)NC2=O)cc1)c1ccccc1` (centres undefined), with 7.3%; and `CCOC(=O)c1c(-c2ccc(OC)cc2)csc1NC(=O)c1cccc([N+](=O)[O-])c1`, with 12.6%.
Then `O=C(Cn1cc(/C=C2\NC(=O)NC2=O)c2ccccc21)Nc1ccccc1`, with 7.5%; and `O=C(COc1ccccc1Cl)N1CCN(c2ccc([N+](=O)[O-])cc2)CC1`, with -3.3%.
As for `CCOc1cc(/C=C2\SC(=S)N(CCS(=O)(=O)O)C2=O)ccc1O`, the displacement is -60.3%.
The figure for `O=C(O)c1ccc(CN2CCOCC2)cc1` is 13.7%; for `COc1cccc(CN2CCN(Cc3cccnc3)CC2)c1` it is -13.5%; for `O=C(O)CCCCCN1C(=O)C(O)=C(C(=O)/C=C/c2ccccc2)C1c1ccccc1Cl` (centres undefined) it is -7.2%.
The figure for `Cc1nc(-c2ccccc2)c2c(=O)cc[nH]c2n1` is 15.4%.
`CCCc1[nH]n(-c2nc3ccccc3s2)c(=O)c1C=NCCc1ccccc1`: the displacement is -1%.
Then `COC(=O)c1sc(NC(=O)c2c(-c3c(Cl)cccc3Cl)noc2C)c(C#N)c1C`, with 3.1%; and `CN1CCN(Cc2c(O)ccc3c(=O)c(-c4ccccc4)coc23)CC1`, with -1.7%.
Then `CN(C)c1ccc(N/C(N)=N/c2nc(C(F)(F)F)cc(=O)[nH]2)cc1`, with -5.8%; and `Nc1nc(Nc2nc(N3CCCC3)cc(C(F)(F)F)n2)cc(C(F)(F)F)n1`, with 12%; and `O=C1C(=Cc2ccccc2)C(=O)c2ccccc21`, with 17.6%.
Then `COC(=O)c1sccc1NC(=O)c1cc(-c2ccccc2Cl)nc2ccccc12`, with 22.7%; and `CCOC(=O)C1=C(C)N=c2s/c(=C\c3ccc(C)o3)c(=O)n2C1c1ccc(SC)cc1` (centres undefined), with 65.3%.
As for `CCOC(=O)C1=C(C)N=c2s/c(=C\C=C\c3ccccc3)c(=O)n2C1c1ccc(OC(C)=O)cc1` (centres undefined), the displacement was 16.9%.
The figure for `O=C1NN(c2ccc(Cl)cc2)C(=O)/C1=C\c1ccc(-c2ccc(Cl)c(C(=O)O)c2)o1` is 22.1%; for `COc1cc(C(=O)NN2C(=O)/C(=C/c3ccc(OC)c(OC)c3)SC2=S)ccc1O` it is -28.1%; for `O=C(NCC1CCCO1)/C(=C/c1ccc(-c2ccccc2Cl)o1)NC(=O)c1ccccc1` (centres undefined) it is 19.7%.
In the case of `O=c1c(-c2ccccc2)coc2cc(OCc3ccccc3Cl)ccc12`, the displacement was 20.7%.
Then `Cc1cc(C)nc(NS(=O)(=O)c2ccc(N/C=C\C(=O)c3ccc4ccccc4c3)cc2)n1`, with 14.7%.
Then `COc1ccccc1OCCNC(=O)c1ccc(Br)cc1`, with -19.3%; and `COc1ccc(/C=C2/SC(=S)N(Cc3ccccc3)C2=O)cc1OC`, with 16.1%.
On to `COc1ccc(COC(=O)C2=C(C)NC3=C(C(=O)CCC3)C2c2cccc3ccccc23)cc1` (centres undefined), for which the displacement was determined as 10.9%.
With `COc1cc(/C=C2/C(=O)NC(=O)N(c3cccc(C)c3)C2=O)ccc1OCCOc1ccccc1`, the displacement worked out at 19%.
Then `O=C(Nc1ccc2nn(-c3ccc(F)cc3)nc2c1)c1cc2ccccc2o1`, with 2.5%; and `COc1ccc(N=C2NC(=O)/C(=C/c3ccc(Cl)cc3)S2)cc1`, with 10.7%.
In the case of `CCCOc1ccc(N2C(=O)CC(NCCNc3ccc([N+](=O)[O-])cn3)C2=O)cc1` (centres undefined), the displacement is -1.7%.
As to `Cc1[nH]c2ccccc2c1/C=C(/C#N)C(=O)Nc1cccc(Br)c1`, the displacement came to -17.5%.
Then `C=CCc1ccccc1OCCOc1ccc(/C=c2\sc3nc4ccccc4n3c2=O)cc1OCC`, with 100%; and `COc1ccc(C=C2C(=O)N(c3ccccc3)C(=S)N(c3ccccc3)C2=O)c(OC)c1`, with 10.9%.
Then `N#C/C(=C/c1ccc(Cl)cc1)C(=O)Nc1ccc(O)cc1`, with 7.1%; and `O=C(c1ccccc1)N1CC(=O)N2CCc3ccccc3C2C1` (centres undefined), with 1%.
The figure for `O=C(Nc1ccc2oc(-c3ccncc3)nc2c1)c1cccnc1` is 61.6%; for `CCc1cc2c(=O)c(-c3nc4ccccc4s3)coc2c(CN(C)C)c1O` it is -15%; for `COc1ccc(/C=C(\C#N)c2nc(-c3ccc(C)cc3)cs2)cc1` it is 4.5%.
As for `Cc1cccc(-c2cc(NC(=O)c3ccc(Br)cc3)n[nH]2)c1`, the displacement was found to be 9.4%.
For the compound `N#C/C(=C\N1CCOCC1)c1ccccc1`, the displacement was -0.9%.
On to `CC(C)NC(=O)COc1ccc(C=C2C(=O)NC(=O)NC2=O)cc1`, for which the displacement was 1.8%.
The figure for `Cc1cc(/C=C2\SC(=S)NC2=O)c(C)n1-c1cccc([N+](=O)[O-])c1` is 7.1%; for `Cc1ccnc(N2C(=O)c3ccc(C(=O)O)cc3C2=O)c1` it is 1.9%.
Then `O=C(COc1ccccc1[N+](=O)[O-])Nc1ccc2oc(-c3cccc4ccccc34)nc2c1`, with 56.9%.
Then `N#C/C(=C\c1ccc(F)cc1)c1nn(CCO)c(N)c1C#N`, with -45.5%; and `O=C(Nc1ccccc1)C1C2C3CCC(C3)C12` (centres undefined), with 4%; and `CN1C(=O)/C(=C\c2ccc(OCc3cccc4ccccc34)cc2)SC1=S`, with -0.8%.
On to `CCC(=NCc1ccccc1)c1c(C(F)(F)F)[nH]n(-c2nc3ccccc3s2)c1=O`, for which the displacement is -13.5%.
The figure for `O=c1c(C=NCc2cccs2)c(C(F)(F)F)[nH]n1-c1nc2ccccc2s1` is -13.8%; for `Cn1c(=O)c(-c2ccccc2N)nc2cc3ccccc3cc21` it is 33.6%.
Then `COc1ccccc1-n1cnc2cc(NC(C)=O)ccc21`, with 14.7%; and `CC(=O)/C=C/c1oc2ccc([N+](=O)[O-])cc2c1-c1ccc(C)o1`, with 80.9%.
With `CCOc1ccccc1N(CC(=O)NC1CCCCC1)S(=O)(=O)c1ccccc1`, the displacement stood at 10.8%.
The figure for `COc1ccc(/C=C2\SC(N)=NC2=O)cc1` is 124%.
Consider `CC(C)(C)c1cc(C(=O)N/N=C\c2ccc(Cl)cc2)n[nH]1`, for which the displacement is -5.3%.
The figure for `COc1ccc(/C(O)=C/c2nc3ccccc3[nH]c2=O)cc1` is 6.8%; for `COc1cccc(C2C(C(=O)Nc3ccccc3)=C(C)N=c3s/c(=C\c4c[nH]c5ccccc45)c(=O)n32)c1` (centres undefined) it is 113%; for `CC(C)COc1ccc(C(=O)Nc2ccc(-c3nc4ncccc4o3)cc2)cc1` it is 50.1%.
With `C=CCc1ccccc1OCCn1cc(C=C2C(=O)NC(=S)NC2=O)c2ccccc21`, the displacement was determined as 53.6%.
The figure for `COCCCNC(=O)C(=O)Nc1ccccc1F` is -11.9%.
The figure for `O=C(O)c1cccc2c1NC(c1cccc3ccccc13)C1CC=CC21` (centres undefined) is 25.1%.
`COc1ccc(/C=C/C(=O)c2ccc(Br)cc2)cc1[N+](=O)[O-]`: the displacement was 12.9%.
Then `O=C(COc1ccccc1Cl)Nc1ccc2oc(-c3ccncc3)nc2c1`, with 136%.
The figure for `O=C(Nc1cc(Cl)cc(Cl)c1)c1ccc(CN2CCc3ccccc3C2)cc1` is -3.7%.
The figure for `O=C1NC(=O)C(=Cc2ccc(-c3cccc(Br)c3)o2)C(=O)N1` is 81.1%; for `COc1ccc(C=C2C(=O)c3ccccc3C2=O)c(O)c1` it is 18.4%.
On to `CC(C)N(Cc1ccccc1)S(=O)(=O)c1ccc(F)cc1`, for which the displacement is 12.3%.
The figure for `O=C(O)CCN1C(=O)/C(=C\c2ccc3c(c2)OCO3)SC1=S` is -2.7%; for `Cc1cc(=O)c2c(C)nc(-c3ccccc3)nc2[nH]1` it is 31.5%; for `CCC1=NN2C(=N)/C(=C/c3ccc(-c4cccc([N+](=O)[O-])c4)o3)C(=O)N=C2S1` it is 124%.
Take `Cc1cccn2c(=O)c(C=O)c(N3CCC(C)CC3)nc12`: the displacement is 17%.
Regarding `C=CCOc1ccc(/C=C2\SC(=S)N(c3ccc(OC)cc3)C2=O)cc1OC`, the displacement was 6.7%.
The figure for `COc1ccc(Cl)cc1NS(=O)(=O)c1cccc([N+](=O)[O-])c1` is 72.8%; for `Cc1ccc2c(c1)NC(c1ccccc1)C1=C(CC(C)(C)CC1=O)N2` (centres undefined) it is -3.1%.
Then `O=c1oc2cc([N+](=O)[O-])ccc2nc1/C=C(\O)c1cccc(Br)c1`, with 3%.
Then `CN(C)c1ccc(-c2nc3cc(NC(=O)c4ccccc4Br)ccc3o2)cc1`, with 1.6%; and `CCOc1cc(/C=C2\Sc3ccccc3C2=O)ccc1OC`, with 0.2%.
Regarding `Cc1cccc(N2C(=O)CC(SC(=N)N3N=C(c4cccs4)CC3c3ccc(Br)cc3)C2=O)c1` (centres undefined), the displacement turned out to be 5.6%.
The figure for `Cc1ccc2c(c1)c(-c1ccccc1)c(-c1ccccc1)n2CC(O)CN1C(=O)CSC1=O` (centres undefined) is 11.4%.
For the compound `Cc1cc(C)c(NC(=O)c2ccccc2[N+](=O)[O-])c(C)c1`, the displacement amounted to 13.5%.
In the case of `Cn1c(=O)n(C)c2cc(/C=C(\C#N)c3nn(-c4ccccc4)c(N)c3C#N)ccc21`, the displacement worked out at 92.9%.
As to `Cc1c(C(=O)O)cccc1-n1c(C)ccc1C`, the displacement came to 85.4%.
The figure for `O=C(CCCN1C(=O)c2ccccc2C1=O)Nc1cccnc1` is 20.6%; for `O=C/C(=C\Nc1ccc(S(=O)(=O)CCO)cc1)c1nc2cc(Cl)ccc2o1` it is 88.3%.
Then `O=C(Nc1ccc(Cl)cc1)Nc1ccc([N+](=O)[O-])cc1Br`, with 3.9%; and `C=CCN1C(=O)/C(=C\c2cn(Cc3ccc([N+](=O)[O-])cc3)c3ccccc23)C(=O)NC1=S`, with 87.4%.
Regarding `COc1ccccc1NC(=O)CSc1nc2ccc(N3C(=O)c4ccccc4C3=O)cc2s1`, the displacement came out at 84.2%.
Then `CCOc1cc(/C=C(\C#N)c2nc3ccccc3s2)ccc1O`, with 0%; and `COC(=O)c1sccc1NC(=O)c1cc(-c2ccc(OC)cc2OC)nc2ccccc12`, with 16.4%; and `COc1cccc(N=Cc2c(O)n(-c3cc(OC)ccc3OC)c(=O)[nH]c2=O)c1`, with -2%.
Then `O=C(/C=C/c1ccc(-c2cc(Cl)ccc2Cl)o1)c1ccco1`, with 126%; and `C=CCn1c(Cc2ccccc2)n[nH]c1=S`, with -5.1%.
The figure for `COc1ccc(/C=C2/SC(=O)N(c3ccccc3)C2=O)c(OC)c1` is 5.9%; for `Cc1ccc2c(c1)C1C=CCC1C(c1ccccc1[N+](=O)[O-])N2` (centres undefined) it is 6.9%; for `CCCC1=NN2C(=N)/C(=C/c3ccccc3C)C(=O)N=C2S1` it is 32.9%.
For `Cc1cc(NCCCN(C)C)n2c(nc3ccccc32)c1C#N`, the displacement came out at -13.5%.
The figure for `O=C(Cn1c(-c2ccccc2)c[n+]2ccsc12)c1ccc([N+](=O)[O-])cc1` is 13.8%.
With `CC(Oc1ccccc1)C(=O)NCc1cccnc1` (centres undefined), the displacement amounted to 3.9%.
For `Cc1ccc2nc(/C(C#N)=C/c3cc(Br)ccc3OCc3ccccc3)[nH]c2c1`, the displacement was determined as -2.3%.
The figure for `COc1cc(CN=Cc2c(O)n(-c3ccc(F)cc3)c(=O)[nH]c2=O)cc(OC)c1` is 84.7%; for `COc1ccccc1-n1c(SCC(=O)c2ccccc2)nc2ccccc2c1=O` it is -4.7%.
The figure for `O=S(=O)(NC(=S)c1ccccc1)c1ccc(I)cc1` is 11.9%; for `O=C(CC1S/C(=N\N=C\c2ccco2)NC1=O)Nc1ccc(C(=O)O)cc1` (centres undefined) it is -0.3%.
Then `O=C(c1ccc(F)cc1)N1CCN(c2cccc(Cl)c2)CC1`, with 2.4%.
